Measured values: the supplement of paper PMC10849652
Targets with a hit are over-represented here; the source holds about 7,900 in all. About 0.6% of all pairs of compound and target were hits. Values without a mark were called inactive.

Key:
Assay in all cases: log2 fold change, soluble protein after heating vs DMSO (PISA); higher = thermal stabilisation; K562 cells, 10 uM, 30 min; active = over 0.2 and 3.5 SD of the protein, either way, in both replicates (recomputed)
erlotinib = compound: C#Cc1cccc(Nc2ncnc3cc(OCCOC)c(OCCOC)cc23)c1 [erlotinib]
Procedure, shortened: (§1)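 Thermal stability values are relative to control samples and come from duplicates. They are expressed as log2 fold changes. For measurement, K562 cells (2×10^6 cells/mL) received 10 μM compound for 30 min, and aliquots were heated for 3 min over 48°C-58°C, pooled, and extracted at 4°C in PBS with 0.5% NP-40. Soluble protein, the supernatant after 21,000xg for 90 min, was quantified by TMTpro 16plex LC-MS/MS with equalised channel sums.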

[1] = compound: C/C(=N\NC(=O)C1=CC(=CC=C1)S(=O)(=O)N2CCOCC2)/C3=C(C=CC(=C3)Cl)O
Procedure, shortened: as §1

[2] = compound: C1=CC(=C(C=C1Cl)C2=NC3=NC=CN=C3C(=N2)NC4=CC=NC=C4)F
Procedure, shortened: as §1

[3] = compound: C1=CC(=CC=C1C2=NC3=C(N2)C=C(C=C3)C(=O)N)OC4=CC=C(C=C4)Cl
Procedure, shortened: as §1

[4] = compound: C1=CC2=C(C=CC(=C2)/C=C\3/C(=O)NC(=NCC4=CC=CS4)S3)N=C1
Procedure, shortened: as §1

[5] = compound: C1=CC2=NC=CN=C2C=C1/C=C/3\C(=O)NC(=O)S3
Procedure, shortened: as §1

[6] = compound: C1=CC=C(C=C1)C2=NC(=C(N2)C3=CC=NC=C3)C4=CC(=C(C=C4)Cl)O
Procedure, shortened: as §1

[7] = compound: C1=CC=C2C(=C1)C3=NNC4=CC=CC(=C43)C2=O
Procedure, shortened: as §1

[8] = compound: C1CCN(C1)C(=O)NC2=CC=CC(=C2)NC3=NC=C(C(=N3)NCCC4=CN=CN4)Br
Procedure, shortened: as §1

[9] = compound: C1CN(CCC1(CC2=CC=C(C=C2)Cl)N)C3=NC=NC4=C3C=CN4
Procedure, shortened: as §1

IRAK-1-4 Inhibitor I = compound: C1COCCN1CCN2C3=CC=CC=C3N=C2NC(=O)C4=CC(=CC=C4)[N+](=O)[O-] [IRAK-1-4 Inhibitor I]
Procedure, shortened: as §1

ibrutinib = compound: C=CC(=O)N1CCC[C@@H](n2nc(-c3ccc(Oc4ccccc4)cc3)c3c(N)ncnc32)C1 [ibrutinib]
Procedure, shortened: as §1

[10] = compound: CC(=O)c1cnc2ccc(-c3cc(Cl)c(O)c(Cl)c3)nc2c1N[C@H]1CC[C@H](CN(C)C)CC1
Procedure, shortened: as §1

ralimetinib = compound: CC(C)(C)Cn1c(N)nc2ccc(-c3[nH]c(C(C)(C)C)nc3-c3ccc(F)cc3)nc21 [ralimetinib]
Procedure, shortened: as §1

[11] = compound: CC(C)(O)CC(=O)NCCn1ccc2ncnc(Nc3ccc(Oc4cccc(C(F)(F)F)c4)c(Cl)c3)c21
Procedure, shortened: as §1

[12] = compound: CC(C)C1=C2N=C(C=C(N2N=C1)NCC3=CC=CC=C3)NCCCCCCN
Procedure, shortened: as §1

[13] = compound: CC(C)C[C@@H](C=O)NC(=O)[C@H](CC(C)C)NC(=O)[C@H](CC(C)C)NC(=O)OCc1ccccc1
Procedure, shortened: as §1

pinometostat = compound: CC(C)N(C[C@H]1O[C@@H](n2cnc3c(N)ncnc32)[C@H](O)[C@@H]1O)[C@H]1C[C@@H](CCc2nc3cc(C(C)(C)C)ccc3[nH]2)C1 [pinometostat]
Procedure, shortened: as §1

[14] = compound: CC1=C(C(CC(=O)N1)C2=CC=C(C=C2)C(F)(F)F)C(=O)NC3=C(C=C4C(=C3)C=NN4)F
Procedure, shortened: as §1

[15] = compound: CC1=C(C2=C(C=C1)C(=O)C3=CC=CC=C3N2CCCN)C
Procedure, shortened: as §1

UniProt Q9NXF7, sequence (Q9NXF7 whole entry, looked up): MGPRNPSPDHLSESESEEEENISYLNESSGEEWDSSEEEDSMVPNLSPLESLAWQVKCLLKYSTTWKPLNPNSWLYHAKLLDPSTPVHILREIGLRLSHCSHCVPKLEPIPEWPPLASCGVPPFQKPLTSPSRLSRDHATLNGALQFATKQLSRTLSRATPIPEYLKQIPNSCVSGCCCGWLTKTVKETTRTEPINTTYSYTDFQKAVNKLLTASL
UniProt Q14203, sequence (Q14203 whole entry, looked up): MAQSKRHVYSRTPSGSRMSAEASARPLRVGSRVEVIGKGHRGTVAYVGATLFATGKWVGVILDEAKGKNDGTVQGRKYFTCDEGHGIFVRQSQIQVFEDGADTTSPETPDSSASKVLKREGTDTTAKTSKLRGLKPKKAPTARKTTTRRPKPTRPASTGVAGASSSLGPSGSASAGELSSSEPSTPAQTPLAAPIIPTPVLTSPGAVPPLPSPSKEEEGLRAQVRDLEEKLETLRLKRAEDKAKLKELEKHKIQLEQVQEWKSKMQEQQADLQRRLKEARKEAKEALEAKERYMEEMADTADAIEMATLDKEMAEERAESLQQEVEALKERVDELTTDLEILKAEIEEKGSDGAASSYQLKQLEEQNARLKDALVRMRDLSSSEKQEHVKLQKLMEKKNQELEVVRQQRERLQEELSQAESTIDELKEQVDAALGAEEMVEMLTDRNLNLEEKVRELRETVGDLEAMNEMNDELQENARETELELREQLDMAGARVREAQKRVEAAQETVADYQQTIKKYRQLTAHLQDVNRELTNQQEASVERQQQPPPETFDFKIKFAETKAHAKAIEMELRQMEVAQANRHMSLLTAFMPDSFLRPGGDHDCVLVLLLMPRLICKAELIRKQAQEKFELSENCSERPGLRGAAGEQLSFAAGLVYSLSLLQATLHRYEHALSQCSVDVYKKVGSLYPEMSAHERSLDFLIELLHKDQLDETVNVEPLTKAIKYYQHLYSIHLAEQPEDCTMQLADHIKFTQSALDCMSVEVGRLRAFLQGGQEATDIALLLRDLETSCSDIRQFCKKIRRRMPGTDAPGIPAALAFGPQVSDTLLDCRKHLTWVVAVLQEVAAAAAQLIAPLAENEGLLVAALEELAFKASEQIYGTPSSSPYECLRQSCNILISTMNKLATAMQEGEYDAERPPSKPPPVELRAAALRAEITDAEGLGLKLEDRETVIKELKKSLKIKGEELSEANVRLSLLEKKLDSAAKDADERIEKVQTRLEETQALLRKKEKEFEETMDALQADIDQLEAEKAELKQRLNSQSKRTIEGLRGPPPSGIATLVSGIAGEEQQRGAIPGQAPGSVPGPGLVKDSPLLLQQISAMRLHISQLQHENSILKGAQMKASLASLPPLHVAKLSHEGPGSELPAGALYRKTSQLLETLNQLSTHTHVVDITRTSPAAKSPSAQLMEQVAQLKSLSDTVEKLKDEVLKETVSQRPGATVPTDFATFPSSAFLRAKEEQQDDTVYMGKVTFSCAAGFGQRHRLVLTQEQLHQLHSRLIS
UniProt Q9H467, sequence (Q9H467 whole entry, looked up): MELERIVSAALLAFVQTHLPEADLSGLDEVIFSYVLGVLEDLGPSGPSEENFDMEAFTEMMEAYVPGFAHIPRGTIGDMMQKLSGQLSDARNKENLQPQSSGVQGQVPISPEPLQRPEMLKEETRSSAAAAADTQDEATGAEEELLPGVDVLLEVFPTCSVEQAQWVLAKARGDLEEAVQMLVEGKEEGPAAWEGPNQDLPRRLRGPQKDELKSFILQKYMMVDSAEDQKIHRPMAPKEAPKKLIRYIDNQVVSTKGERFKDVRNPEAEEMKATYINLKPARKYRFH
UniProt O60573, sequence (O60573 whole entry, looked up): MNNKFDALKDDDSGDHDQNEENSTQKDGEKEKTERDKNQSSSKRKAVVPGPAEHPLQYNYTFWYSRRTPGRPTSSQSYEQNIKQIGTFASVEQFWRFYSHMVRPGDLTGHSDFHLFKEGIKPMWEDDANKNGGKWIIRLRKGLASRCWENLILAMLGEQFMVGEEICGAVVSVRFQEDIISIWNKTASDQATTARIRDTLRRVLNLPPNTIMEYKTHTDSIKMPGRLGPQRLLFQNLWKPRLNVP
UniProt P00374, sequence (P00374 whole entry, looked up): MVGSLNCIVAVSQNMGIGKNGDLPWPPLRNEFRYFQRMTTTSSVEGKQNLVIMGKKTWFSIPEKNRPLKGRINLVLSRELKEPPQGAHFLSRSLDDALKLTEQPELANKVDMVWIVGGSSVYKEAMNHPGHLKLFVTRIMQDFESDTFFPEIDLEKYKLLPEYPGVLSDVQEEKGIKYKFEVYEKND
UniProt P34913, sequence (P34913 whole entry, looked up): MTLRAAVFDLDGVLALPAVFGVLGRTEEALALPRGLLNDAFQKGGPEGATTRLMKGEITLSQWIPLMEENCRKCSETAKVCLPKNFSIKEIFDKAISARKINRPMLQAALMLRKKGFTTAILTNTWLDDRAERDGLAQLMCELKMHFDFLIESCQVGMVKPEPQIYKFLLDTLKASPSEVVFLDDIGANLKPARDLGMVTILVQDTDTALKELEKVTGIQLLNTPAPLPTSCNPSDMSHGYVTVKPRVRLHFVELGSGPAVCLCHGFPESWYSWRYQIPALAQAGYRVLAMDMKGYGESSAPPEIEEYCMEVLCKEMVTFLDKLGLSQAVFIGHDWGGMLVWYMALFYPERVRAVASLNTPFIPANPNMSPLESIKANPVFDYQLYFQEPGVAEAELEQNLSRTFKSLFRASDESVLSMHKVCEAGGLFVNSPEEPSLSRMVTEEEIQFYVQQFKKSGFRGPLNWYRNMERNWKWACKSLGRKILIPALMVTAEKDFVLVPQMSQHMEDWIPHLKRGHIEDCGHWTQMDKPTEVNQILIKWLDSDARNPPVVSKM
UniProt P24534, sequence (P24534 whole entry, looked up): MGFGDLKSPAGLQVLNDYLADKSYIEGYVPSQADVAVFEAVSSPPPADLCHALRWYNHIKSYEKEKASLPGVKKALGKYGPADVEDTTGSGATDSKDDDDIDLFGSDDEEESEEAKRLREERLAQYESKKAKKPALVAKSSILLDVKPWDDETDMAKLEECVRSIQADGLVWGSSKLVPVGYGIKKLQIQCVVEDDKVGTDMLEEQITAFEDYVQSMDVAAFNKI
UniProt P50402, sequence (P50402 whole entry, looked up): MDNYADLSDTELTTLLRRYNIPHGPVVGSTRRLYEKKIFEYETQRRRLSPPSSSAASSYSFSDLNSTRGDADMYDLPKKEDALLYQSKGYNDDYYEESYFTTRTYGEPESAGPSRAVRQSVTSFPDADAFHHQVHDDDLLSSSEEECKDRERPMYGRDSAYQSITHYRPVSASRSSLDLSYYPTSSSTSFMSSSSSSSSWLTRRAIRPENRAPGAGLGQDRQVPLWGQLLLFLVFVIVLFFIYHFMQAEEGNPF
UniProt Q9GZT9, sequence (Q9GZT9 whole entry, looked up): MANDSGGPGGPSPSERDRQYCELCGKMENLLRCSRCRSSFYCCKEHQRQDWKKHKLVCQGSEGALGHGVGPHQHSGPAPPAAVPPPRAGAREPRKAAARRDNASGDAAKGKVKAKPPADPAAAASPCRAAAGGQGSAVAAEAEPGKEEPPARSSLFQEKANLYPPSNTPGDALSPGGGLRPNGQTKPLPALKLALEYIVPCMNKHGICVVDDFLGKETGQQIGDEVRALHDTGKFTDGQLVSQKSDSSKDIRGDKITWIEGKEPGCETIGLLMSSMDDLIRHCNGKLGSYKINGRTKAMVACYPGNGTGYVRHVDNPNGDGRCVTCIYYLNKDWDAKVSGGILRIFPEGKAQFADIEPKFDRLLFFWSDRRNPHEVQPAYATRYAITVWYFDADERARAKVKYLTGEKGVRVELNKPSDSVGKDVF
UniProt Q9BV94, sequence (Q9BV94 whole entry, looked up): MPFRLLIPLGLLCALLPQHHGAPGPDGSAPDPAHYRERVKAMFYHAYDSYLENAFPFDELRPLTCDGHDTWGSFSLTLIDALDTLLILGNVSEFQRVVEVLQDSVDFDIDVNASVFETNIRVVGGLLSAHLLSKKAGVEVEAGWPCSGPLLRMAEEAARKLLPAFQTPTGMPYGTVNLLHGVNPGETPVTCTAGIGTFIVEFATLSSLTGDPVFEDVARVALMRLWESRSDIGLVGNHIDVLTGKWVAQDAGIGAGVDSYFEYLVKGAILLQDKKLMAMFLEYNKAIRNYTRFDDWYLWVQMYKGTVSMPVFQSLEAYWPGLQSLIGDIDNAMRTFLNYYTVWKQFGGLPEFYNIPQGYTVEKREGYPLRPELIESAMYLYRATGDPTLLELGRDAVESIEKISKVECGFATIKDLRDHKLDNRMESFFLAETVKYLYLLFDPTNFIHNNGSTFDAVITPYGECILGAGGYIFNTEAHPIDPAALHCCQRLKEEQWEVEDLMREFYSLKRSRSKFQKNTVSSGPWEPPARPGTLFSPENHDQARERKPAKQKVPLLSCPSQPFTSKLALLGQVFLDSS
UniProt Q9UK59, sequence (Q9UK59 whole entry, looked up): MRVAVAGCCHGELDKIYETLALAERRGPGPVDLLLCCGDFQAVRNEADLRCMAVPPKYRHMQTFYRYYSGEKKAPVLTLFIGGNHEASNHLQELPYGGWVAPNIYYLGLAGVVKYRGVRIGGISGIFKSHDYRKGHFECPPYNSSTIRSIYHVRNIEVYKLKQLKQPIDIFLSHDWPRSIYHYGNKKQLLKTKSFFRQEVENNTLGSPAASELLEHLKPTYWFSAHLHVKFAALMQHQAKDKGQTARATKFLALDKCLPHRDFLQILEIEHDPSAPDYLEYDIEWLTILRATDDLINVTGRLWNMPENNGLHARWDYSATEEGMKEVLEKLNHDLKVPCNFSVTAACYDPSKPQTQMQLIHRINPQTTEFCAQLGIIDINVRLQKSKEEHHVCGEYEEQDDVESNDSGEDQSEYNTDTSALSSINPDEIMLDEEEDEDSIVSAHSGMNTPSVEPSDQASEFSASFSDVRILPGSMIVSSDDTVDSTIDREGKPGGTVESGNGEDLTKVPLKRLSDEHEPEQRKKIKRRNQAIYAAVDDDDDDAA

| Target | log2 fold change (erlotinib) | log2 fold change [1] | log2 fold change [2] | log2 fold change [3] | log2 fold change [4] | log2 fold change [5] | log2 fold change [6] | log2 fold change [7] | log2 fold change [8] | log2 fold change [9] | log2 fold change (IRAK-1-4 Inhibitor I) | log2 fold change (ibrutinib) | log2 fold change [10] | log2 fold change (ralimetinib) | log2 fold change [11] | log2 fold change [12] | log2 fold change [13] | log2 fold change (pinometostat) | log2 fold change [14] | log2 fold change [15] |
| --- | --- | --- | --- | --- | --- | --- | --- | --- | --- | --- | --- | --- | --- | --- | --- | --- | --- | --- | --- | --- |
| EGLN1 (UniProt Q9GZT9) | 0.035 | -0.355 (active) | 0.075 | -0.035 | 0.043 | -0.08 | 0.021 | -0.02 | 0.01 | -0.003 | 0.016 | -0.054 | -0.027 | -0.034 | -0.01 | -0.083 | 0.018 | 0.045 | -0.002 | -0.029 |
| EEF1B2 (UniProt P24534) | -0.006 | 0.033 | -0.028 | -0.058 | 0.008 | -0.036 | 0.027 | 0.02 | 0.064 | -0.058 | -0.01 | -0.054 | 0.009 | 0.003 | 0.011 | -0.069 | 0.04 | 0.001 | -0.027 | 0.047 |
| DHFR (UniProt P00374) | 0.156 | 0 | -0.176 | -0.144 | 0.03 | 0.043 | 0.055 | 0.049 | -0.047 | -0.015 | -0.065 | -0.008 | -0.06 | 0.192 | -0.044 | 0.101 | 0.083 | 0.255 | -0.114 | 0.2 |
| DCTN1 isoform 4 (UniProt Q14203) | 0.04 | 0.031 | -0.053 | -0.033 | 0.037 | -0.009 | -0.023 | 0.05 | 0.046 | -0.072 | -0.101 | -0.02 | -0.001 | 0.114 | -0.086 | -0.303 (active) | 0.07 | 0.138 | -0.002 | 0.019 |
| CUEDC2 (UniProt Q9H467) | 0.016 | -0.023 | 0.047 | 0.023 | -0.021 | 0.117 | -0.074 | 0.008 | -0.071 | -0.006 | 0.035 | -0.011 | 0.003 | -0.026 | -0.056 | -0.003 | 0.198 | -0.001 | -0.015 | -0.159 |
| DNTTIP2 (UniProt Q5QJE6) | -0.111 | -0.186 | -0.242 | 0.038 | 0.005 | -0.043 | -0.069 | -0.269 | -0.004 | -0.111 | -0.027 | 0.045 | -0.265 | 0.089 | 0.046 | -0.234 | 0.046 | 0.266 | -0.017 | -0.975 (active) |
| EPHX2 (UniProt P34913) | -0.01 | 0.213 | -0.008 | 0.2 | 0.09 | -0.004 | 0.038 | -0.032 | 0.123 | -0.001 | 0.044 | 0.096 | -0.024 | -0.026 | -0.018 | 0.285 (active) | 0.012 | 0.144 | 0.073 | -0.006 |
| DCAF16 (UniProt Q9NXF7) | 0.051 | 0.042 | 0.036 | 0 | -0.034 | -0.002 | -0.001 | 0.048 | 0.039 | -0.127 | -0.04 | 0.017 | 0.039 | 0.034 | -0.052 | -0.027 | 0.018 | 0.055 | -0.047 | -0.105 |
| EIF4E2 (UniProt O60573) | 0.013 | 0.056 | -0.026 | -0.045 | -0.007 | -0.054 | -0.111 | -0.009 | -0.032 | -0.008 | 0.064 | -0.007 | -0.272 | 0.012 | -0.036 | -0.109 | 0.118 | 0.043 | 0.056 | 0.116 |
| EDEM2 (UniProt Q9BV94) | -0.025 | 0.023 | -0.009 | 0.09 | 0.132 | -0.318 | 0.012 | 0.081 | -0.018 | 0.05 | 0.181 | -0.014 | -0.062 | -0.138 | -0.009 | -0.071 | 0.065 | -0.001 | 0.009 | 0.022 |
| EMD (UniProt P50402) | 0.025 | 0.002 | -0.078 | 0.056 | 0.008 | 0.033 | -0.011 | -0.072 | 0.031 | 0.074 | 0.039 | 0.009 | -0.021 | -0.004 | 0.028 | -0.114 | 0.034 | 0.013 | 0.021 | -0.042 |
| DMXL1 (UniProt Q9Y485) | 0.059 | 0.071 | -0.006 | 0.006 | 0.068 | -0.001 | 0.024 | -0.02 | 0.019 | 0.034 | -0.005 | 0.002 | -0.035 | 0.028 | -0.085 | -0.231 | 0.019 | 0.042 | -0.005 | 0.069 |
| DNAAF2 (UniProt Q9NVR5) | 0.046 | 0.021 | 0.108 | -0.003 | 0.01 | 0.016 | -0.018 | -0.025 | 0.021 | -0.025 | -0.02 | -0.023 | 0.014 | 0.022 | 0.013 | -0.025 | -0.054 | -0.023 | 0 | -0.013 |
| DBR1 (UniProt Q9UK59) | 0.031 | 0.042 | -0.052 | 0.025 | -0.033 | 0.002 | 0.069 | 0.006 | -0.026 | 0.044 | -0.04 | 0.02 | -0.043 | 0.037 | 0.006 | 0.032 | -0.026 | -0.012 | 0.065 | 0.114 |
| DOCK8 (UniProt Q8NF50) | 0.259 | 0.001 | 0.182 | 0.04 | -0.092 | -0.021 | -0.046 | 0.059 | -0.076 | -0.071 | 0.047 | 0.015 | 0.029 | 0.105 | -0.198 | 0.152 | 0.274 | 0.059 | 0.064 | -0.121 |
| FAM122A (UniProt Q96E09) | 0.095 | 0.073 | 0.053 | -0.025 | -0.068 | 0.051 | -0.019 | 0.03 | 0.031 | -0.075 | 0.002 | 0.016 | -0.015 | -0.053 | 0.105 | 0.066 | 0.016 | -0.008 | 0.007 | -0.117 |
